An excerpt weighted towards active compounds, which were near 0.4% of everything screened.
GAA glycogen – alters human alpha-glucosidase cleavage of glycogen | P10253 | recombinant GAA, glycogen substrate, Amplex Red glucose oxidase fluorescence | Potency, µM (doses to about 76.4 µM), for inactives: at the highest dose activity change, negative = inhibition, actives largely listed as inhibitors | hit rate 0.38% among 300,000 | AID 2100;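 further: potency means the concentration at half of the fitted maximal effect; 0% = full enzyme reaction and -100% = no-enzyme basal signal; the screen sought inhibitors and activators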
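Recombinant enzyme (4 nM final) with compounds titrated up to 77 uM and bovine liver glycogen (30 ug) in citrate pH 5.0, 0.01% Tween-20, 37 C 40 min. Released glucose detected by Amplex Red/glucose oxidase (Ex 573/Em 610); AC50 from Hill fits.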
GLA inh pH 4.5 – blocks human alpha-galactosidase A at pH 4.5. P06280. purified enzyme, 4-MU-alpha-Gal fluorescence, pH 4.5. activity change, negative = inhibition, % at 105 µM. 230,000 tested, under 10 active. AID 1467;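 further: 0% = full activity with enzyme and -100% = basal without enzyme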
Target sequence (P06280 whole entry, looked up): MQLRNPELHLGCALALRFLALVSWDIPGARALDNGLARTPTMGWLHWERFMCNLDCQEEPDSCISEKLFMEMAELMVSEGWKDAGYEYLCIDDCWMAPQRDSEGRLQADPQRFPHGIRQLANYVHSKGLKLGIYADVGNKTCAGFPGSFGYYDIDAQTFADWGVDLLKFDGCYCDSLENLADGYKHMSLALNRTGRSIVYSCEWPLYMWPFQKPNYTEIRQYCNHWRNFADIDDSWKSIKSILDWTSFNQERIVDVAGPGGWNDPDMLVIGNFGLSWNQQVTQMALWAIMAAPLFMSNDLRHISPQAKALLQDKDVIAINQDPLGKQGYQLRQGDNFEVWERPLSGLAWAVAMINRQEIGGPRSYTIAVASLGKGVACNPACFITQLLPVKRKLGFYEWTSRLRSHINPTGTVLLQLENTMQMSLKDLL
aGal spleen mod – inhibitors or activators of human alpha-galactosidase in spleen homogenate; human spleen homogenate, 4MU-alpha-Gal fluorescence, 40 min; Potency, µM (top dose mostly 80 µM), inactives show at the highest dose activity change, negative = inhibition, hits mostly inhibitors; hit rate 0.008% among 240,000;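 further: potency means the concentration at half of the fitted maximal effect; 0% = enzyme with vehicle and -100% = no enzyme basal signal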
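Human spleen homogenate (1 ug) was the enzyme source, with 4-methylumbelliferyl-alpha-D-galactopyranoside (1 mM final) in pH 5.0 citrate buffer with 0.01% Tween-20. Compounds were titrated; after 40 min at 37C, NaOH/glycine stop, 4-MU fluorescence read; AC50 from Hill fits.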
GAA inhib – alpha-glucosidase (human) inhibition; hit rate 0.005% among 200,000; purified human GAA, 4-MU-alpha-glucoside fluorescence; P10253; Potency, µM (series often up to 76.9 µM), without a hit: top-dose activity change, negative = inhibition, actives largely listed as inhibitors;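 further: potency means the concentration at half of the fitted maximal effect; plate controls were uninhibited enzyme wells for no effect and no-enzyme background for full effect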
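qHTS format, compound range up to 77 uM. Human lysosomal enzyme at 4 nM, 400 uM 4-MU glucoside substrate, pH 5.0, 20 min room temperature; fluorescence after alkaline stop gives activity normalized to controls.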
GAA spleen mod – inhibitors or activators of human alpha-glucosidase in spleen homogenate. P10253. human spleen homogenate, 4-MU-alpha-glucoside fluorescence. Potency, µM (highest dose often 79.9 µM), for the others: top-dose activity change, negative = inhibition, hits mostly inhibitors. hit rate 0.006% among 240,000. AID 2112;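 further: potency means the concentration at half of the fitted maximal effect; 0% = enzyme with vehicle and -100% = no enzyme basal signal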
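AC50 values come from Hill-equation fits of concentration-response data, normalized to no-enzyme and full-activity controls. Enzyme source: 1 ug human spleen homogenate; 1 mM fluorogenic 4-MU glucoside, pH 5.0 citrate buffer, 37 C, 40 min.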
The depositor's hits bear a star; ? = inconclusive; . = no result shown; ! = not active in a repeat; [ ] = dose if it differs, or a comment. The call rests on the fitted dose curve; in most records, active means well fitted curve in the direction sought with a large enough effect; inconclusive means small, poorly fitted or top-dose-only effect, or another doubt; inactive means no such curve, though single readings can be large; an effect the other way counts as inactive or inconclusive.

SMILES | GAA glycogen | GLA inh pH 4.5 | aGal spleen mod | GAA inhib | GAA spleen mod
O=S1(=O)CC/C(=N\Nc2ccccc2)c2ccsc21 | 25µM* | 3 | -9% | 4% | -17%
C[C@@H]1O[C@@H](OC[C@H]2O[C@@H](Oc3c(-c4ccc(O)c(O)c4)oc4cc(O)cc(O)c4c3=O)[C@H](O)[C@@H](O)[C@@H]2O)[C@H](O)[C@H](O)[C@H]1O | 3.2µM* | -6 | -10% | -2%[15.4 µM] | -4%
CCOC(=O)c1ccccc1N1C(=O)CSC1=S | 28µM* | -7 | 12% | 0% | -6%
Cc1ccc(-c2cc(C(=O)N3CCN(S(=O)(=O)c4ccc(Br)cc4)CC3)[nH]n2)c(C)c1 | -2%[76.3 µM] | . | . | . | .
C[C@@H]1O[C@H](O[C@@H]2C(O)[C@H](O)[C@@H](CO)O[C@H]2Oc2cc(O)c3c(=O)cc(-c4ccc(O)cc4)oc3c2)[C@H](O)[C@H](O)[C@H]1O (stereo not given in full) | . | . | 7% | . | 5%
C[C@]12C[C@H](O)C3[C@@H](CCC4=CC(=O)CC[C@@]43C)[C@@H]1CC[C@@H]2C(=O)CO (stereo not given in full) | . | 3 | 1% | . | -9%
O=S(=O)(c1ccc(NC(=S)N/N=C/c2ccc(O)c(O)c2)cc1)N1CCOCC1 | 25µM* | -2 | 0% | . | -9%
CC(=O)Nc1ccc(S(=O)(=O)NNC(=O)C(=O)NNc2ccccn2)cc1 | ? | -6 | -7% | 2% | -7%
O=C(N/N=C/C1CCCCC1)c1cc(Cl)ccc1O | 35µM* | 4 | -2% | -18% | -5%
c1ccc(-c2nc3ccccn3c2NCc2ccc3c(c2)OCO3)cc1 | 25µM* | -28 | 12% | 8% | 6%
CC1OC(OCC2OC(Oc3c(-c4ccc(O)cc4)oc4cc(O)cc(O)c4c3=O)C(O)C(O)C2O)C(O)C(O)C1O (stereo not given) | ? | -3 | -11% | . | -1%
COC(=O)c1ccc(CSc2cc(C)c3cc(C)cc(C)c3n2)o1 | -4% | 5 | ? | 5% | ?
C/C(=N\NC(=O)c1ccc(O)cc1)c1ccc2c(c1)Nc1ccccc1S2 | ? | -7 | -17% | -9% | -12%
CSc1ccccc1NC(=O)CN(C)CC(=O)Nc1cc(C)ccc1C | 18% | -4 | -10% | -11% | -3%
Cc1cc(NC(=O)CN2CCN(c3ccccc3O)CC2)no1 | 13µM* | 2 | -19% | -2% | -3%
CC(Cc1ccc(O)c(O)c1)C(C)Cc1ccc(O)c(O)c1 (stereo not given) | . | -5 | -9% | . | -1%
COc1cc(/C=N/Nc2nc3ccccc3[nH]c2=O)ccc1O | ? | -9 | -2% | -7% | .
Nc1c(Cl)cc(Cl)cc1Cl | . | . | 5% | . | 11%
CCCCc1nc2c(c3c1C[C@H](C)OC3)CN(C(=O)COC)CC2 | . | 0 | -4%[17.5 µM] | . | 2%[17.4 µM]
Fc1ccccc1Nc1n[nH]c(=S)s1 | 16µM* | 2 | -3% | 7% | 6%
O=C(CO)[C@@H](O)C(O)[C@@H](O)CO (stereo not given in full) | . | . | 6% | . | 4%
Cc1ccc(O)c(NC(=O)c2ccco2)c1 | ? | -9 | 11% | -2% | -1%
O=C(NNC(=S)NC1CCCCC1)c1cccs1 | ? | 9 | 12% | -2% | -8%
CN(C)CC(O)Cn1c2ccc(Br)cc2c2cc(Br)ccc21 (stereo not given) | . | . | -13% | . | -11%
Cc1cccc(C)c1Nc1c(-c2ccc(N3CCOCC3)cc2)nc2ncccn12 | 20µM*! | 7 | 12% | 6% | -21%
CN1CC(O)C2=CC(=O)C(=O)C=C21 (stereo not given) | . | . | 0% | . | 11%
Cn1c(=O)n2n(c1=O)[C@H]1[C@H](O)[C@H]3O[C@@H]3/C(=N/OC[C@@H](O)COCc3ccco3)[C@@H]1CC2 | . | . | -3%[17.5 µM] | . | -17%[17.4 µM]
C[C@H]1Cc2c(COc3ccccc3)nc3c(c2CO1)CN(C(=O)C1CC1)CC3 | . | 4 | 3%[17.5 µM] | . | 4%[17.4 µM]
O=C(c1ccccc1)N1CCN(c2ccc(NCc3ccc4c(c3)OCO4)cc2)CC1 | 28µM* | -3 | -2% | -4% | -1%
